About 83,000 compounds went through this panel and 20% of them were active in at least one assay; those are over-represented in the sample as a whole.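 Percent growth is the endpoint: 0 to 100 indicates growth inhibition (40 means 60% inhibition), 0 means no net growth, and negative values indicate cell death.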 Active and inactive are the calls of the source.
Test system: HT29 colon
Experiment: NCI-60 one-dose screen, 48 h (100 = growth as untreated, 0 = no growth, -100 = all killed)
Conditions: 10 µM unless noted
Protocol: Growth inhibition of the HT29 human tumor cell line is measured as a screen for anti-cancer activity. Cells are grown in 96 well plates and exposed to the test compound for 48 hours. Compounds are tested at a single concentration, which is 10^-5 M for most compounds. The reported endpoint is percent growth (GI% or GIPRCNT), where numbers from 0 - 100% represent growth inhibition, and numbers from -100% - 0 represent cell death. For example, a value of 40 represents 60% growth inhibition. A value of 0 means no net growth occurred over the course of the experiment. A value of -40 indicates 40% of cells at the beginning of the experiment died by the end of the experiment. A value of -100 means all cells are dead at the end of the experiment.
NCI-60 Human Tumor Cell Lines Screen was performed using the standard one-dose NCI protocol, which is described in more detail at https://dtp.cancer.gov/discovery_development/nci-60/default.htm.
Compounds with GIPRCNT values below 10 were considered active. Activity score was based on GIPRCNT using the following formula: […]
Score is 0 for GIPRCNT values of 100 or above, 50 for GIPRCNT values of 0, and 100 for GIPRCNT values of -100.

SMILES	growth
COc1ccc(C(=O)c2cc3c(N)c(C(=O)Nc4cccc(Br)c4C)sc3nc2C)cc1	-1.07% (active)
Cc1[nH]n(C(=O)c2ccncc2)c(=O)c1N=Nc1ccc(F)c(Cl)c1	109% (inactive)
CCCC1C(C(=O)OCC)=C(N)Oc2cc(O)ccc21 (stereo not given)	97.8% (inactive)
CCCCc1ccc(Nc2nnc(SCC(=O)NC(=O)NCC)s2)cc1	103% (inactive)
CN(C)CCCn1c2c(c3ccc(-c4ccn[nH]4)cc3c1=O)C(=O)c1ccccc1-2	15.5% (inactive)
C[C@@H]1CN(Cc2ccc(/C=C/c3n[nH]c4ccc5nc(-c6cn[nH]c6C(F)(F)F)c6c(c5c34)CCCC6)cc2)C[C@H](C)O1	7.17% (active)
C[C@H]1[C@H](C)CC[C@]2(CO)CC[C@]3(C)C(=CC[C@@H]4[C@@]5(C)Cc6c([nH]c7ccccc67)C(C)(C)[C@@H]5CC[C@]43C)[C@H]12	68.1% (inactive)
COc1ccc(NC(=O)c2sc3nc(C)c(C(=O)c4ccc(OC)cc4)cc3c2N)cc1	7.92% (active)
C[C@]12C[C@H]1CC[C@]1(C)[C@@H]2CC[C@@]23C[C@H](CC[C@H]21)[C@@](O)(CO)C3	100% (inactive)
COc1ccc(OC)c(/C=C/[C@H]2O[C@@H](C)[C@H](O)[C@@H]2O)c1	104% (inactive)
Cc1cccc(Oc2ccc(Nc3ncnc4ccc(NC(=O)CNCCO)cc34)cc2Cl)c1	38.4% (inactive)
O=C(N/N=C/c1cccc(O)c1)c1ccccc1Nc1cccc(C(F)(F)F)c1	106% (inactive)
CN(C)C(=O)OCc1nc2c(N3CCOCC3)nc(-c3ccccc3)nc2n1C	-53.7% (active)
Clc1ccc(C2CC(c3cccc(Nc4ccncc4)c3)=NN2c2ccc(Cl)cc2)cc1 (stereo not given)	-5.47% (active)
CCCCCCCCCCCCCCCCCCOc1ccccc1N	92.5% (inactive)
CN1CCN(C(=O)[C@]2(C)CC[C@]3(C)CC[C@]4(C)C(=CC(=O)[C@@H]5[C@@]6(C)CCC(=O)NC(C)(C)[C@@H]6CC[C@]54C)[C@@H]3C2)CC1	86.9% (inactive)
O=C(O)CCCCCCCCCCCCCCC(=O)O	104% (inactive)
COc1ccc2c(c1)OC13Oc4cc(OC)ccc4C=C1CCCC3=C2	8.16% (active)
COc1ccc(C2CC(c3cccc(Nc4ccncc4)c3)=NN2c2ccc(Cl)cc2)cc1 (stereo not given)	-20.2% (active)
O=C(CN1CCOCC1)Nc1ccc2ncnc(Nc3ccc(OCc4cccc(F)c4)c(Cl)c3)c2c1	61% (inactive)

SMILES	growth
CCc1nc(C)cn1C(=O)OCc1nc2nc(Cl)nc(N3CCOCC3)c2[nH]1	-63.1% (active)
NC(=S)N/N=C(\c1ccc(Cl)cc1)C1CC1	50.6% (inactive)
C#CCn1cc(C=C2C(=O)NC(=S)NC2=O)c2cc(Cl)ccc21	13.6% (inactive)
COc1cc(OC)cc(C2C3=C(COC3=O)Nc3cc(OC)ccc32)c1 (stereo not given)	0.152% (active)
O=C(Nc1nc2ccc(S(=O)(=O)Nc3ccc(C4(C(F)(F)F)CC4)cc3)cc2[nH]1)c1cnccn1	15.6% (inactive)
CCCCCOc1ccc(/C=N/Nc2cc(C)nc3ccc(Br)cc23)cc1	4.52% (active)
CC(C)(C)OC(=O)N1C/C(=C\c2ccoc2)C(=O)/C(=C/c2ccoc2)C1	98% (inactive)
COc1ccc(C(=O)c2cc3c(N)c(C(=O)Nc4cccc(Cl)c4)sc3nc2C)cc1	-3.3% (active)
COc1cc(C(=O)c2cnc(-c3ccc4cc[nH]c4c3)[nH]2)cc(OC)c1OC	-21.6% (active)
CN(Cc1ccccc1)c1nc(Cl)c(C2CC(c3ccc(Cl)cc3)=Cc3[nH][nH]c(=O)c32)s1 (stereo not given)	112% (inactive)
CN1CCN(Cc2ccc(NC(=O)c3cncc(C#Cc4cnccc4C(F)(F)F)c3)cc2C(F)(F)F)CC1	23.5% (inactive)
C[C@H]1[C@H](C)CC[C@]2(CO)CC[C@]3(C)C(=CC[C@@H]4[C@@]5(C)CCCNC(C)(C)[C@@H]5CC[C@]43C)[C@H]12	-75.4% (active)
CN1CCN(c2ccc3nc(-c4cc(C(C)(C)C)c(O)c(C(C)(C)C)c4)[nH]c3c2)CC1	6.14% (active)
CC(C)NC(=O)N1C(=O)CCC1NNC(=O)c1ccc([N+](=O)[O-])cc1 (stereo not given)	106% (inactive)
CC(=O)c1c[nH]c2ccc(-c3ccnc(Nc4ccc(NC(=O)C5CCCC5)c(CN5CCOCC5)c4)n3)cc12	6.97% (active)
COc1ccc(/C=C(/c2ccccc2)[N+](=O)[O-])cc1	-26.7% (active)
Cc1ccc2[nH]c(=S)n(-c3ccc(S(=O)(=O)Nc4ccc(Cl)nn4)cc3)c(=O)c2c1	103% (inactive)
C=C1C(=O)O[C@H]2[C@H]1CC/C(COC(=O)NCCc1c[nH]c3ccc(Cl)cc13)=C\CC[C@@]1(C)O[C@@H]21	-73.6% (active)
COc1ccc(C2CC(c3cccc(Nc4ccncc4)c3)=NN2c2cc(Cl)cc(Cl)c2)cc1 (stereo not given)	-17.5% (active)
O=C1Nc2c(ccc(Cl)c2Cl)/C1=C/c1ccc([N+](=O)[O-])cc1	99.2% (inactive)

Reference: PubChem BioAssay (NCI)
